Laboratory results as given in PubChem BioAssay (NCATS).
Values joined by “and” are separate entries in the source; they are usually repeats but may differ in a detail not shown here. Identical values can stand only once. Inconclusive results are not listed. Where a call stands in place of a potency, no number is given. Active and inactive are the calls of the source. Unless noted, the call rests on the fitted dose curve; in most records, active means well fitted curve in the direction sought with a large enough effect; inconclusive means small, poorly fitted or top-dose-only effect, or another doubt; inactive means no such curve, though single readings can be large; an effect the other way counts as inactive or inconclusive.

Assays:
[1] = P-glycoprotein substrates identified in KB-8-5-11 adenocarcinoma cell line, qHTS therapeutic library screen (AID 1346987); further: nearly all actives have a fitted effect of over 65% in size; further: potency means the concentration at half of the fitted maximal effect
In short: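 Compounds are pinned in dose-response onto KB-8-5-11 cells (500 cells/well, colchicine-free medium) and left 72 h at 37 degree C. CellTiter-Glo luminescence then yields AC50 values.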

[2] = test system: Zika virus NS2B-NS3 protease (unlinked complex); test: Primary screen GU Rhodamine qHTS for Zika virus inhibitors: Unlinked NS2B-NS3 protease assay (AID 1347159); further: nearly all actives have a fitted effect of over 60% in size
In short: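 Enzyme 25 nM in Tris-HCl pH 8.0 + 0.01% Tween 20; compounds up to 114 microM, 15 min RT dark; + Rhod110 substrate 1.5 microM; read t0 and 15 min; delta fluorescence → % inhibition → 4-parameter Hill fit.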

[3] = target: Cytochrome P450 2D6 (Homo sapiens) (UniProt P10635); test: Cytochrome P450 family 2 subfamily D member 6 (CYP2D6) small molecule antagonists: luciferase biochemical (cell-free) qHTS assay (AID 1645840; active means well fitted curve in the direction sought with a large enough effect in the repeat runs; an effect the other way counts as inactive or inconclusive; further: nearly all actives have a fitted effect of over 55% in size; further: potency means the concentration at half of the fitted maximal effect)
In short: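 P450-Glo CYP2D6 system: proluciferin substrate converted by enzyme to luciferin, read by luminescence proportional to activity. Enzyme-substrate mix with compound 10 min at room temperature, then NADPH regeneration 1 h before detection reagent.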

[4] = Primary qHTS for inhibitors of nuclear receptor binding SET domain protein 2 (NSD2) in an RCH-ACV wild type WT cells (2C) (AID 1645877); further: nearly all actives have a fitted effect of over 70% in size; further: potency means the concentration at half of the fitted maximal effect
[5] = target: Catechol O-methyltransferase (Homo sapiens) (UniProt P21964); test: Confirmatory Screen for Target Class Profiling of Small Molecule Inhibitors of Methyltransferases (AID 1745852; calls by dose curve; further: potency means the concentration at half of the fitted maximal effect); details: MTase-Glo luminescence, SAH detection, recombinant enzyme; measured here: COMT max response; stronger effect = lower value
[6] = target: Guanidinoacetate N-methyltransferase (Homo sapiens) (UniProt Q14353); test: as above; details: activity change, negative = inhibition: at 57.3 µM (top of the series) unless noted
[7] = target: Nicotinamide N-methyltransferase (Homo sapiens) (UniProt P40261); test: as above; details: MTase-Glo luminescence, SAH detection, recombinant enzyme; measured here: NNMT max response; stronger effect = lower value
[8] = target: Phenylethanolamine N-methyltransferase (Homo sapiens) (UniProt P11086); test: as above; details: MTase-Glo luminescence, SAH detection, recombinant enzyme; measured here: PNMT max response; stronger effect = lower value
[9] = Primary redox qHTS assay for identification of artifact compounds. (AID 1845223)
In short: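 Redox-cycling detection via DTT (250 uM final) oxidation coupled to Amplex Red (25 uM)/HRP (250 mU/mL) in HBSS. 15 min preincubation plus 30 min after DTT, room temperature. Ex/Em 525/598 nm; 4-parameter Hill fit against DMSO and 10 uM DA3003.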

[10] = test system: JEG-3; test: Primary qHTS to identify gynecologic anti-cancer compounds using libraries of approved drugs and bioactive compounds (AID 1345084); details: Gynecologic cancer cell panel viability, ATPlite luminescence, 48 h; series mostly up to 57.5 µM; further: nearly all actives have a fitted effect of over 55% in size; further: potency means the concentration at half of the fitted maximal effect
In short: (§1)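 Cell viability after 48 h drug treatment, ATPlite luminescence readout; five doses.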

[11] = test system: SKOV3; test: as above; details: Gynecologic cancer cell panel viability, ATPlite luminescence, 48 h; series mostly up to 57.5 µM
In short: as §1

[12] = test system: NIH3T3; test: Cytotoxic Profiling of Annotated Libraries Using Quantitative High-Throughput Screening (AID 1296008); details: Five cell lines viability, CellTiter-Glo ATP luminescence, 48-72 h; max response: stronger effect = lower value; further: nearly all actives have a fitted effect of over 60% in size; further: potency means the concentration at half of the fitted maximal effect
In short: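 Cells exposed to compounds for 48 or 72 hr at 37 degrees Celsius. Viability read as ATP-coupled luminescence with CellTiter-Glo after 10 min at room temperature.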

[13] = test system: HACAT; test: qHTS assay to identify novel small-molecules to repurpose for Merkel cell carcinoma treatment (AID 1296009); details: MCC and control cell lines, CellTiter-Glo viability, 72 h; at 44.8 µM (top of the series) unless noted; further: nearly all actives have a fitted effect of over 60% in size
In short: (§2)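 Dose-response viability screen; 72 hr exposure at 37 degree celsius; CellTiter-Glo added, 10 min room temperature, luminescence read; RLUs scaled between no-cell and DMSO wells.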

[14] = test system: CAOV3; test: Primary qHTS to identify gynecologic anti-cancer compounds using libraries of approved drugs and bioactive compounds (AID 1345084); details: Gynecologic cancer cell panel viability, ATPlite luminescence, 48 h; series mostly up to 57.5 µM; further: nearly all actives have a fitted effect of over 55% in size; further: potency means the concentration at half of the fitted maximal effect
In short: as §1

[15] = test system: HeLa; test: as above; details: Gynecologic cancer cell panel viability, ATPlite luminescence, 48 h; series mostly up to 57.5 µM
In short: as §1

[16] = P-glycoprotein substrates identified in KB-3-1 adenocarcinoma cell line, qHTS therapeutic library screen (AID 1346986); further: nearly all actives have a fitted effect of over 60% in size;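 further: potency means the concentration at half of the fitted maximal effect; potency is for cytotoxicity meaning loss of cell viability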
In short: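 In 1536-well format, 500 cells/well received pinned compound titrations and were incubated 72 h, 5% CO2. Viability was read by CellTiter-Glo; cytotoxic if AC50 < 10 uM and efficacy >50%.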

[17] = qHTS drug screen for cell cycle checkpoint inhibitors in PARPi-resistant BRCA-mutant ovarian cancer cell lines. (AID 1963452; calls by dose curve); details: PEO1/OlaR viability, CellTiter-Glo luminescence, 96 h, stronger effect = lower value
In short: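 PEO1, PEO4 and PEO1/OlaR ovarian cancer cells, 600 per well, exposed 96 h at 37C to a dilution series. Viability read by CellTiter-Glo luminescence, normalized to DMSO and empty wells; activity summarized as Z-AUC.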

[18] = target: Cytochrome P450 2C9 (Homo sapiens) (UniProt P11712); test: Cytochrome P450 family 2 subfamily C member 9 (CYP2C9) small molecule antagonists: luciferase biochemical (cell-free) qHTS assay (AID 1645842; active means well fitted curve in the direction sought with a large enough effect in the repeat runs; an effect the other way counts as inactive or inconclusive; further: nearly all actives have a fitted effect of over 55% in size)
In short: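 P450-Glo CYP2C9 system: proluciferin substrate with enzyme in mix containing 0.4% BSA, 10 min at room temperature, then NADPH regeneration solution added and incubated 1 h at 37C. Detection reagent stopped reaction; luminescence read after 20 min as RLU.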

[19] = test system: CRL-7250; test: qHTS assay to identify novel small-molecules to repurpose for Merkel cell carcinoma treatment (AID 1296009); details: MCC and control cell lines, CellTiter-Glo viability, 72 h; series mostly up to 92 µM; further: nearly all actives have a fitted effect of over 60% in size
In short: as §2

[20] = Cytotoxicity counterscreen for inhibitors of SARS-CoV-2 cell entry (AID 1645845; calls by dose curve; further: nearly all actives have a fitted effect of over 50% in size)
In short: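 Counterscreen run in the same HEK293-ACE2 line as the pseudotyped-particle entry assay, without particles. Viability after 48 h at 37 C was read as ATP luminescence, scaled between cell-containing and cell-free wells.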

Cytochrome P450 2D6 (Homo sapiens), sequence (P10635 whole entry, looked up): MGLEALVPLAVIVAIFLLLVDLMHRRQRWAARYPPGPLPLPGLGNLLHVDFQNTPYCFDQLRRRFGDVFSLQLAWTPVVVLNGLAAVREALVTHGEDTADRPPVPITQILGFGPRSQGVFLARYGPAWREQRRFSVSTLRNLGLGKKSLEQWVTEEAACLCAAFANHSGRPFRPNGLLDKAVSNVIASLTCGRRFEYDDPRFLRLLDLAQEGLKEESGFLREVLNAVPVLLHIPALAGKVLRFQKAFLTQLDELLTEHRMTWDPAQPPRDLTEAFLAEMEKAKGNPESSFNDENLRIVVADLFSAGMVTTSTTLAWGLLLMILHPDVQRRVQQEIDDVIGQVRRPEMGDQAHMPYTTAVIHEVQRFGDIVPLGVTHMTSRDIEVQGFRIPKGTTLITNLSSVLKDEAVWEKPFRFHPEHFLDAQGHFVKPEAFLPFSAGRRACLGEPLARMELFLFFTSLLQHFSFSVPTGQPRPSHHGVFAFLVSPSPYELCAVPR
Cytochrome P450 2C9 (Homo sapiens), sequence (P11712 whole entry, looked up): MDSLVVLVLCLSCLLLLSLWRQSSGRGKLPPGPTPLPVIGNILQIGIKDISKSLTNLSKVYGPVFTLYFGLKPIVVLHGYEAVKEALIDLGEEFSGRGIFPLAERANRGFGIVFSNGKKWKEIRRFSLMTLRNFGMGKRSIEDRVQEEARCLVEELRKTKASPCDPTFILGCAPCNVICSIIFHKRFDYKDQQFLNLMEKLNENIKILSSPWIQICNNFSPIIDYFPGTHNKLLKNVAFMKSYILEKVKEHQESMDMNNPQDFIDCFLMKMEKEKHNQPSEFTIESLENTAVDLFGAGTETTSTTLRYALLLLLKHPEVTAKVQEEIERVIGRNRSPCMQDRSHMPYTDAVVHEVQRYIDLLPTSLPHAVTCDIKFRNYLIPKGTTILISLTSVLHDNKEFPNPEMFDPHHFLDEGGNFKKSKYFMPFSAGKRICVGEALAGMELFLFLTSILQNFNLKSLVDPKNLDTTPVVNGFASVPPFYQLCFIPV
Catechol O-methyltransferase (Homo sapiens), sequence (P21964 whole entry, looked up): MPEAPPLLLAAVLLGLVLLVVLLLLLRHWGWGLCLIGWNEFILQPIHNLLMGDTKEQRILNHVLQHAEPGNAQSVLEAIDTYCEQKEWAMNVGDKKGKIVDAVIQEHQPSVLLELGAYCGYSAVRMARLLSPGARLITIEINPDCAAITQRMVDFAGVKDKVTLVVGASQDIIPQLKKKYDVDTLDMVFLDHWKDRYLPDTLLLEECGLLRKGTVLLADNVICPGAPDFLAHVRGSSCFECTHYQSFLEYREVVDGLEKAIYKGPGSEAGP
Nicotinamide N-methyltransferase (Homo sapiens), sequence (P40261 whole entry, looked up): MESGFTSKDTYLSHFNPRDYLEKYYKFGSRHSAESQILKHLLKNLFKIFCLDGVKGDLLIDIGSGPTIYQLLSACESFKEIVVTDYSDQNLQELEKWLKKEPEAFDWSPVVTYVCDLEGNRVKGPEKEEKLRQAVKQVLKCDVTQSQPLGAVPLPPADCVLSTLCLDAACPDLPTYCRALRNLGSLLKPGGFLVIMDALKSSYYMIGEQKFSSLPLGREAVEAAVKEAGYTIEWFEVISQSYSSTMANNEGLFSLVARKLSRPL
Phenylethanolamine N-methyltransferase (Homo sapiens), sequence (P11086 whole entry, looked up): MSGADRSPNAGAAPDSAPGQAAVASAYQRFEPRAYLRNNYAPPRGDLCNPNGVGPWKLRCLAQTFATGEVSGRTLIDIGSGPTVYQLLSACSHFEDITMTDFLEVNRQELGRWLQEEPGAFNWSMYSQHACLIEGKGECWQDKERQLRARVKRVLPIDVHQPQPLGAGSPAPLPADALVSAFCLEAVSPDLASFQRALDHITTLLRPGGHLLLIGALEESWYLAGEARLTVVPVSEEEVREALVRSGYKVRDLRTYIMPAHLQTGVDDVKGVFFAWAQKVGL

Q: Which Potency [1] does the source give for `CCCCN1[C@@H]2CC[C@H]1CC(OC(c1ccc(F)cc1)c1ccc(F)cc1)C2` (stereo not given in full) here?
A: The Potency was 18400 nM (active).

Q: And the Potency [2]?
A: The Potency was “inactive”.

Q: What about the Potency [3] of the same compound?
A: The Potency was 169 nM (active).

Q: What about the Potency [4] of the same compound?
A: Its Potency is 9.16 µM (active).

Q: And the activity [5]?
A: Its activity is 0.354%.

Q: And the activity change, negative = inhibition [6]?
A: The activity change, negative = inhibition was 0%.

Q: And the activity [7]?
A: Its activity is -14%.

Q: And the activity [8]?
A: Its activity is 3.98%.

Q: And the Potency [9]?
A: The Potency was “inactive”.

Q: What about the Potency [10] of the same compound?
A: Its Potency is “inactive”.

Q: Which results are given for `C[C@H]1C/C=C/[C@H]2[C@@H]3O[C@]3(C)[C@@H](C)[C@H]3[C@H](Cc4ccccc4)NC(=O)[C@]32OC(=O)O/C=C/[C@@](C)(O)C1=O`?
A: Potency [1]: 2240 nM (active); Potency [2]: inactive; Potency [4]: 0.502 µM (active); Potency [9]: inactive; Potency [11]: 2000 nM (active)

Q: What does the source list for `CCC1NC(=O)C2C(Cl)C(Cl)CN2C(=O)C(CC)NC(=O)CC(c2ccccc2)NC(=O)C(CO)NC1=O` (stereo not given)?
A: Potency [9]: inactive; outcome [12]: inactive; outcome [13]: inactive [at 17.4 µM]; Potency [14]: inactive; Potency [15]: inactive; Potency [10]: inactive

Q: What does the source list for `C[C@H]1CCC/C=C/C2C[C@H](O)C[C@H]2[C@H](O)/C=C/C(=O)O1` (stereo not given in full)?
A: Potency [16]: 146 nM (active); Potency [2]: inactive; Potency [4]: 163 nM (active) and 417 nM (active); Potency [9]: inactive; Z-AUC [17]: -0.883 (inactive); Z-AUC ([17]; measured here: PEO1 parental Z-AUC): -1.19; Z-AUC ([17]; measured here: PEO4 Z-AUC): -1.2; Potency [12]: 5170 nM (active); Potency [14]: 316 nM (active); Potency [15]: 355 nM (active); Potency [10]: 891 nM (active)

Q: For `CC[C@H]1C2CC3[C@@H]4N(C)c5ccccc5[C@]45C[C@@H]([C@H]2[C@H]5O)N3[C@@H]1O`, which Potency [1] is on record?
A: The Potency was “inactive”.

Q: What about the Potency [4] of the same compound?
A: Its Potency is “inactive”.

Q: And the Potency [9]?
A: Its Potency is “inactive”.

Q: And the Potency [14]?
A: The Potency was “inactive”.

Q: And the Potency [15]?
A: Its Potency is “inactive”.

Q: What about the Potency [10] of the same compound?
A: The Potency was “inactive”.

Q: What about the Potency [11] of the same compound?
A: The Potency was “inactive”.

Q: Which Potency [2] does the source give for `Cc1ccccc1CN1CCC(N2CCC(n3c(=O)[nH]c4ccccc43)CC2)CC1` here?
A: The Potency was “inactive”.

Q: What about the Potency [3] of the same compound?
A: The Potency was 12000 nM (active).

Q: What about the Potency [18] of the same compound?
A: Its Potency is “inactive”.

Q: What about the Potency [4] of the same compound?
A: The Potency was “inactive”.

Q: What about the Potency [9] of the same compound?
A: The Potency was “inactive”.

Q: What about the outcome [12] of the same compound?
A: The outcome was “inactive”.

Q: What about the Potency [15] of the same compound?
A: Its Potency is “inactive”.

Q: And the Potency [10]?
A: The Potency was “inactive”.

Q: For `N#Cc1cn([C@@H]2O[C@H](CO)[C@H](O)[C@@H]2O)c2ncnc(N)c12`, which Potency [1] is on record?
A: Its Potency is 20.6 nM (active).

Q: And the Potency [2]?
A: Its Potency is “inactive”.

Q: What about the Potency [3] of the same compound?
A: Its Potency is “inactive”.

Q: And the Potency [18]?
A: The Potency was “inactive”.

Q: What about the activity [5] of the same compound?
A: Its activity is -98.2%.

Q: And the Potency [6]?
A: Its Potency is 38300 nM (active).

Q: And the activity [7]?
A: Its activity is -89.8%.

Q: And the activity [8]?
A: The activity was -99.9%.

Q: And the Potency [9]?
A: The Potency was “inactive”.

Q: Which Potency [1] does the source give for `CCC1C2CC3C4N(C)c5ccccc5C45CC(C2C5O)N3C1O` (stereo not given) here?
A: The Potency was “inactive”.

Q: And the Potency [2]?
A: The Potency was “inactive”.

Q: And the Potency [4]?
A: The Potency was “inactive”.

Q: What about the Potency [9] of the same compound?
A: The Potency was “inactive”.

Q: What about the max response [12] of the same compound?
A: The max response was 2.24% (inactive).

Q: What about the Potency [14] of the same compound?
A: Its Potency is “inactive”.

Q: What about the Potency [15] of the same compound?
A: Its Potency is “inactive”.

Q: And the Potency [10]?
A: Its Potency is “inactive”.

Q: And the Potency [11]?
A: The Potency was “inactive”.

Q: What does the source list for `Nc1ncnc2c1ncn2[C@@H]1O[C@@H]2COP(O)(=S)O[C@H]2[C@H]1O` (stereo not given in full)?
A: activity change, negative = cytotoxicity [1]: 2.93% [at 9.29 µM] (inactive); activity change, negative = inhibition [2]: 2.11% [at 19.1 µM] (inactive); redox activity (% of DA3003) [9]: -10% [at 11.5 µM] (inactive); max response [12]: 4.38% (inactive); activity change, negative = cytotoxicity [14]: 2.86% [at 11.6 µM] (inactive); activity change, negative = cytotoxicity [15]: 5.24% [at 11.6 µM] (inactive); activity change, negative = cytotoxicity [10]: 6.35% [at 11.6 µM] (inactive); activity change, negative = cytotoxicity [11]: 33.4% [at 11.6 µM] (inactive)

Q: With `C=C(C)[C@@H]1[C@H]2OC(=O)[C@H]1[C@]1(O)C[C@H]3O[C@]34C(=O)O[C@H]2[C@]14C` as the compound, how does the Potency [16] read?
A: The Potency was “inactive”.

Q: What about the Potency [1] of the same compound?
A: The Potency was “inactive”.

Q: What about the Potency [2] of the same compound?
A: Its Potency is “inactive”.

Q: What about the Potency [4] of the same compound?
A: The Potency was “inactive”.

Q: What about the Potency [9] of the same compound?
A: The Potency was “inactive”.

Q: What about the outcome [12] of the same compound?
A: Its outcome is “inactive”.

Q: And the Potency [19]?
A: The Potency was “inactive”.

Q: What about the Potency [14] of the same compound?
A: The Potency was “inactive”.

Q: And the Potency [10]?
A: The Potency was “inactive”.

Q: And the Potency [11]?
A: The Potency was “inactive”.

Q: With `Cc1sc2c(c1C)C(c1ccc(Cl)cc1)=NC(CC(=O)Nc1ccc(O)cc1)c1nnc(C)n1-2` (stereo not given) as the compound, how does the Potency [3] read?
A: Its Potency is “inactive”.

Q: What about the Potency [18] of the same compound?
A: Its Potency is “inactive”.

Q: What about the Potency [20] of the same compound?
A: Its Potency is “inactive”.

Q: What about the Potency [9] of the same compound?
A: The Potency was “inactive”.

Q: And the Potency [12]?
A: Its Potency is 1300 nM (active).

Q: And the Potency [10]?
A: Its Potency is “inactive”.

Q: And the Potency [11]?
A: Its Potency is 3160 nM (active).
